Screens (PubChem BioAssay)
Tgondii IFNg: T. gondii growth inhibition with IFN-gamma, primary screen, cell-based. activity change, negative = inhibition, % (test concentration not listed). Toxoplasma gondii growth in IFN-gamma-treated host cells; stronger effect = lower value. AID 1259416, 2018. 3.8% of 69,000 active; in the data active = activity change below about -70%, passing the limit was not always enough;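 note: host cells are HeLa cells infected with Toxoplasma gondii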
Of the large screens only hits and unclear results are named; the others gave an inactive call; ! = repeats disagree. This excerpt belongs to a sample that is enriched for hits.

Cc1cc(C)n(Cc2nc(-c3ccc(NC(=O)c4ccc(F)cc4F)cc3)oc2C)n1	Tgondii IFNg -85
Clc1ccc(-c2noc(CSC3=NCCN3)n2)cc1	none
Cc1cc(C)n(C2CCN(c3nc(N(C)C)nc(C)c3C)C2)n1 (centres undefined)	none
CCOc1ccc(NC(=O)C2=C(C)C(=O)OC23CCN(Cc2ccccc2)CC3)cc1	none
CNC(=O)c1sc2ccccc2c1CC1CCCN1C(=O)COc1ccccc1OC (centres undefined)	none
Cc1nc(-c2cccc(F)c2)sc1CCNC(=O)c1ccc(C(F)(F)F)cc1	Tgondii IFNg -90
CCN(CCN1CCCC1)Cc1nc[nH]c1C	none
CCOc1ccc(-c2nc(CN3CCN(C(=O)Nc4ccccc4Cl)CC3)c(C)o2)cc1	none
Nc1ncnc2c1ncn2[C@@H]1O[C@H](CO)[C@@H](O)[C@H]1O	none
Cc1ccc(S(=O)(=O)Nc2ccc3c(c2)C(=O)N([C@H](C)CO)C[C@H](C)[C@H](CN(C)S(=O)(=O)c2cccs2)OCCCC[C@H](C)O3)cc1	Tgondii IFNg -121.0
CCN(C(=O)c1ccc(NC(=O)C2CCC2)cc1)C1CCS(=O)(=O)C1 (centres undefined)	none
CC(=O)N1CCn2c(COCc3ccccn3)cnc2C1C (centres undefined)	none
COc1ccc(-c2nc(C)c(CCNS(=O)(=O)c3ccc(F)c(C(F)(F)F)c3)s2)cc1OC	none
CCN(CC)c1ncnc2c1cnn2CC(=O)NCCOC	none
CO[C@H]1CC[C@@H]2[C@H]1OCCN2C(=O)N(C)C	none
CNC(=O)c1cc(Oc2ccc(NC(=O)Nc3ccc(Cl)c(C(F)(F)F)c3)cc2)ccn1	Tgondii IFNg -80
CS(=O)(=O)N1CCc2ccc(C(=O)NCCN3CCC(N4CCCCC4)CC3)cc21	none
O=C(Oc1cccc2cccnc12)C(c1ccccc1)c1ccccc1	none
Cc1nc(-c2ccc(Cl)cc2)sc1CCNC(=O)CN1C(=O)c2ccccc2C1=O	none
CC(c1ccc(-c2cncc(C(N)=O)c2)cc1)N1CCOCC1 (centres undefined)	none
O=C(c1ccc(O)cc1)N1C[C@@H]2CN(c3cnccn3)CC[C@H]2C1	none
Cc1ncc(-c2ccncc2)c(-c2ccc(CNC(=O)C3CCOC3)cc2)n1 (centres undefined)	none
COC(=O)C1=C(C)NC(C)=C(C(=O)OCCCN2CCC(c3ccccc3)(c3ccccc3)CC2)[C@H]1c1cccc([N+](=O)[O-])c1	Tgondii IFNg -71!
CCS(=O)(=O)N1CCc2ncnc(C3CCOC3)c2CC1 (centres undefined)	none
COc1ccc(-c2ccc([C@H]3[C@H](C#N)N(C(=O)NC(C)C)[C@H]3CO)cc2)cc1	none
COc1ccc(S(=O)(=O)Nc2ccc3c(c2)C(=O)N([C@@H](C)CO)C[C@@H](C)[C@@H](CN(C)Cc2ccc(C(F)(F)F)cc2)OCCCC[C@@H](C)O3)cc1	Tgondii IFNg -109
COc1ccccc1C(=O)NCCc1sc(-c2cccc(F)c2)nc1C	none
CC(CCc1ccccc1)NC(=O)c1cc2cc(S(=O)(=O)N(C)C)ccc2n1Cc1ccncc1 (centres undefined)	none
CN(C)C(=O)CN1CCCC2(CCN(S(=O)(=O)c3cn(C)cn3)C2)C1 (centres undefined)	none
CC(=O)N1CCC(c2ccnc3c(C(=O)N4CCCN(C)CC4)ncn23)CC1	none
COCCC(=O)N1C[C@H]2CN(c3ccsc3)C(=O)[C@@H]2C1	none
CS(=O)(=O)N1CCOC2CCN(C(=O)Cc3cccnc3)CCC21 (centres undefined)	none
CSc1cc(-c2ccc(Cl)cc2)nc(-c2cccs2)c1	none
Cc1cc(C)n(Cc2ccc(C(=O)N(C)C(C)c3ccon3)cc2)n1 (centres undefined)	none
COc1cccc(S(=O)(=O)N(C)C[C@H]2OCc3ccccc3-c3c(n(C)c4ccccc34)C(=O)N([C@@H](C)CO)C[C@H]2C)c1	Tgondii IFNg -72.3
O=C(CN1C(=O)CCc2cc(Br)ccc21)NCCc1nc2ccccc2[nH]1	none
CCN1CCCC1CNC(=O)C1CCN(Cc2cc3ccccc3n2Cc2ccccc2Cl)CC1 (centres undefined)	none
COc1cccc(CC(=O)N2CCc3nc(-c4ccc(F)cc4)nc(C)c3CC2)c1	none
O=S(=O)(Cc1cc(Cl)sc1Cl)c1ccc(Cl)cc1	Tgondii IFNg -101
CN1CCC(N(Cc2ccncc2)Cc2cncn2C)CC1	none
CC(=O)ON(CC(=O)Nc1ccccc1C(=O)c1ccccc1)C(C)=O	Tgondii IFNg -77.1
COc1ccc(-c2ccc(C3[C@@H]4CN(C(=O)c5ccc(F)cc5)C[C@H]3N4)cc2)cc1 (some centres undefined)	none
CN(C)c1cccc(C(=O)N2CCc3c([nH]c4ccccc34)C2c2ccc(F)cc2)c1 (centres undefined)	Tgondii IFNg -94
c1ccc(-c2nc[nH]c2-c2cccn2-c2cccnc2)cc1	none
CN1C(=O)CCC2C1CCN2C(=O)c1ccc2[nH]ccc2c1 (centres undefined)	Tgondii IFNg -97
OCc1ccc(CN(Cc2ccncc2)Cc2ccc(F)cc2)o1	none
O=S(=O)(Nc1ccc(Oc2ncnc3cc(Cl)ccc23)nc1)c1cccs1	none
OC(CSc1nc2ccccc2s1)Cn1c2ccccc2c2ccccc21 (centres undefined)	Tgondii IFNg -75
CC(C)c1nccn1-c1ccc(-c2ccn[nH]2)cc1	none
COC(=O)c1ccc(NC(=O)c2ccccc2SC)cc1	none
CCC(Sc1ncc(-c2ccccc2)nn1)C(=O)Nc1sc2c(c1C#N)CCCC2 (centres undefined)	none
COc1ccccc1CNC(=O)C1=C(C)C(=O)OC12CCN(S(C)(=O)=O)CC2	none
CN(Cc1cc(-c2cccnc2)no1)Cc1ncccc1C(=O)O	none
Cc1nc(-c2ccc(F)cc2)sc1CCNC(=O)c1ccccc1Cl	Tgondii IFNg -72
Cc1ccc(NC(=O)CC(=O)NC(C)c2cnn(C)c2)cc1 (centres undefined)	none
CCN1c2cc(C)ccc2-n2cccc2C12CCN(C(=O)Nc1ccccc1)CC2	none
Cc1cc(C)cc(NC(=O)CN2C(=O)CCc3cc(S(=O)(=O)N4CCC(C)CC4)ccc32)c1	none
Cc1cc(C)n(Cc2nc(-c3ccc(NC(=O)Cc4cccc(F)c4)cc3)oc2C)n1	none
CCOC(=O)C1CCN(C(=O)C2=C(C)C(=O)OC23CCN(S(C)(=O)=O)CC3)CC1	none
CCOC(=O)c1c(NC(=O)CSc2nc(C)cc(C)n2)sc2c1CCC2	none
COc1cccc2c1C(=O)c1c(O)c3c(c(O)c1C2=O)C[C@@](O)(C(C)=O)C[C@@H]3OC1CC(N)C(O)C(C)O1 (some centres undefined)	Tgondii IFNg -75
CCc1noc(C)c1C(=O)N1CCC(C(=O)NCCc2ccc(Cl)cc2)C1 (centres undefined)	none
CC(C)c1ccc(NC(=O)C2CC(=O)N(CCc3c[nH]c4ccc(F)cc34)C2)cc1 (centres undefined)	Tgondii IFNg -81
Cc1nccc(NCc2cncc3c2CCN(C(=O)NC(C)C)C3)n1	none
CN(Cc1cn2c(n1)CN(Cc1ccco1)CC2)Cc1ccco1	none
COc1ccc(NC(=O)C(=O)NCCc2sc(-c3ccccc3)nc2C)cc1OC	none
C=CCNC(=O)c1ccc(-c2cccc([N+](=O)[O-])c2)o1	none
CC(=O)O[C@]1(C(C)=O)CC[C@H]2[C@@H]3C=C(C)C4=CC(=O)CC[C@@H]4[C@H]3CC[C@@]21C	none
CCc1ncc(CN2CCC(Cc3cc(NCc4ccccc4F)nc(C)n3)CC2)cn1	none
CN(C)/N=N/c1nc[nH]c1C(N)=O	Tgondii IFNg -83.2
C[C@@H]1CCCCO[C@@H](CN(C)S(=O)(=O)c2ccc(Cl)cc2)[C@@H](C)CN([C@H](C)CO)C(=O)c2cc(NC(=O)Nc3ccc(C(F)(F)F)cc3)ccc2O1	none
CCCc1nc(C(=O)N2CC[C@@H](c3sccc3C)[C@H](O)C2)cs1	none
Cc1sc2ncnc(NCc3ccco3)c2c1C	none
Cc1oc(C(C)(C)C)c(CO)c1C(=O)O	none
COc1cccc(CN2CCN(C(=O)C(C)(C)C)[C@@H](C)C2)c1	none
